Measured values reported in ChEMBL document CHEMBL3988442, “University of Dundee, Small-Polar-MMV Screening Library” (2021).
For some assays here: Results with a measured potency or affinity are listed apart.

Experiments:
Parameters in all cases: scale not given: direction of the effect not stated beside the values
[1] = target: Protein translocase subunit SecA (Escherichia coli (strain K12)) (UniProt P10408); experiment: Assay to Identify E. coli SecA ATPase Inhibitors; type: functional; conditions: 30 µM
Sequence of Protein translocase subunit SecA (Escherichia coli (strain K12)) (P10408 whole entry): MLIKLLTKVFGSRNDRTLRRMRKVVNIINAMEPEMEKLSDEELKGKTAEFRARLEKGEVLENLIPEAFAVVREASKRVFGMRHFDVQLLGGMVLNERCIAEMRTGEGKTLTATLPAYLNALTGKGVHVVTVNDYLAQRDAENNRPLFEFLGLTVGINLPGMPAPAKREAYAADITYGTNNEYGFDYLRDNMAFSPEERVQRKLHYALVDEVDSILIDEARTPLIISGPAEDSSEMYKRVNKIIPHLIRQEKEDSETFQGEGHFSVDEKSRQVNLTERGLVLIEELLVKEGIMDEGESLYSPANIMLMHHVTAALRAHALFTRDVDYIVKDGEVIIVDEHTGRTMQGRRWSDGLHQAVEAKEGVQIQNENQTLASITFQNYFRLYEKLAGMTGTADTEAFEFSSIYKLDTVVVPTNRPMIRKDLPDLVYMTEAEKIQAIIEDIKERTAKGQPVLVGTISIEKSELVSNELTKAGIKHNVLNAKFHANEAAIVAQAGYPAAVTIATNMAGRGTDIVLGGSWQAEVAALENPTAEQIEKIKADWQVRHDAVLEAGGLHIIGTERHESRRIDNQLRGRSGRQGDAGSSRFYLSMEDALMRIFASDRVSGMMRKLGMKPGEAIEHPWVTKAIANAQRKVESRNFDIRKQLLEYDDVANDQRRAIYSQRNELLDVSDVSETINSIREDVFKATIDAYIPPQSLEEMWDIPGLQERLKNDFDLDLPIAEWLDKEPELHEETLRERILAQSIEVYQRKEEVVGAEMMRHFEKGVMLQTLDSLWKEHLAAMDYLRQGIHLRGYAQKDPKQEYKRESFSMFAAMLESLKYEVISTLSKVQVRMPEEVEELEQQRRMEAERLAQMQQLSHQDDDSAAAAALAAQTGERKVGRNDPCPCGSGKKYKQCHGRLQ

[2] = target: T1, Ubiquitin-activating enzyme e1, putative (Leishmania donovani (strain BPK282A1)) (UniProt E9BSI1); experiment: Leishmania donovani Ubiquitin Activating Enzyme (LdE1); type: functional; conditions: 30 µM
T1 sequence (whole entry): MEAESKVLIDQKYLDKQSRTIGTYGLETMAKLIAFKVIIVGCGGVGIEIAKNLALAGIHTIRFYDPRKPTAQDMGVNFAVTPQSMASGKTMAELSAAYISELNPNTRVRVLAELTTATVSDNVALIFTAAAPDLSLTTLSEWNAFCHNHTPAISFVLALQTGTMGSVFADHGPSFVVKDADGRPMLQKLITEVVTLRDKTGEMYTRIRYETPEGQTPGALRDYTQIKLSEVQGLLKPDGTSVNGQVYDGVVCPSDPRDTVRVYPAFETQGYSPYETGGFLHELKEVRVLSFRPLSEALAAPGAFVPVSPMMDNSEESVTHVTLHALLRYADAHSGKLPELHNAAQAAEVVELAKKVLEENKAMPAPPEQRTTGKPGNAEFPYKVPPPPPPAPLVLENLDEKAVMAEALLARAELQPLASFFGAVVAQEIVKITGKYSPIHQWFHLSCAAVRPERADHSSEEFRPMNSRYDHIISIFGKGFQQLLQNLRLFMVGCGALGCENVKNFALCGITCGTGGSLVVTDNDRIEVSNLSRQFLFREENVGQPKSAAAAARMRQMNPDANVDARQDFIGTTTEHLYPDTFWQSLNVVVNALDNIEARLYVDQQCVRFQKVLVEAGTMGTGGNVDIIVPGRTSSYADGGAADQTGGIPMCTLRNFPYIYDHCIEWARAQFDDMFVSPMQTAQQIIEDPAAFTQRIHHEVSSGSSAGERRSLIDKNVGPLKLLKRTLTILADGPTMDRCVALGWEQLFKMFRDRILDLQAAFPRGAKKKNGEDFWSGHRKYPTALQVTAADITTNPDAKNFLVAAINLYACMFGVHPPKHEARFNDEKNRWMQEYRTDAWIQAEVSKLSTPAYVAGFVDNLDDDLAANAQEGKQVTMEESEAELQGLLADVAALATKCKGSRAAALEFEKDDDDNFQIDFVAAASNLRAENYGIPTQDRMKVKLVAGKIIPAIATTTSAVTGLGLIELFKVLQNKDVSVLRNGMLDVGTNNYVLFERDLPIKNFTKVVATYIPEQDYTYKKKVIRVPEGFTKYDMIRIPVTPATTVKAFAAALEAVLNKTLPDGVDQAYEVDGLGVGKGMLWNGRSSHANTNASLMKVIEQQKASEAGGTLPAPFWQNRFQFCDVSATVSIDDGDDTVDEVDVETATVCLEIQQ

[3] = target: AMP-activated protein kinase, AMPK (Homo sapiens) (UniProt P54646+O43741+P54619+Q9UGJ0+Q9Y478+Q13131+Q9UGI9); experiment: AMP-dependent Kinase enzyme assay. An in vitro enzyme assay that detects ADP turnover that is directly proportional to AMPK activity. This uses naive AMPK that is activated during the assay with MK-8722; type: functional; conditions: 30 µM
[4] = target: Sialic acid-binding Ig-like lectin 9 (Homo sapiens) (UniProt Q9Y336); experiment: Hs-Siglec9 ALPHAscreen SOP 20170721; conditions: 10 µM
Sequence of Sialic acid-binding Ig-like lectin 9 (Homo sapiens) (Q9Y336 whole entry): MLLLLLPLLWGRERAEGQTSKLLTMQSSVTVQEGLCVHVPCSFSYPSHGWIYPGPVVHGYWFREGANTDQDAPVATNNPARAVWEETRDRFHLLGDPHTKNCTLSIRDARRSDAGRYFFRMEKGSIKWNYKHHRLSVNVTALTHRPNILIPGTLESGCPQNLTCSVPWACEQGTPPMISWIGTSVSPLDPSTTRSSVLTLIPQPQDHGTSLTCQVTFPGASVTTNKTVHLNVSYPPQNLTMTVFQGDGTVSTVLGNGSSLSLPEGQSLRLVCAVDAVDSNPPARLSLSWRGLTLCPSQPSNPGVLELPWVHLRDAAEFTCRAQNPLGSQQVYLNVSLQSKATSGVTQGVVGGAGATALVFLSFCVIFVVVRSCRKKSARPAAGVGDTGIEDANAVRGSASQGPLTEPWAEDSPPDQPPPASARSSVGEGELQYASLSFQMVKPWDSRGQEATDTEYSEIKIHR

[5] = test system: Trypanosoma cruzi; experiment: Trypanosoma cruzi phosphomannomutase and mannose-1-phosphate guanylyltransferase assay; type: functional; conditions: 10 µM
[6] = target: T2, Arginase-2, mitochondrial (Homo sapiens) (UniProt P78540); experiment: in vitro enzyme assay to detect the production of urea directly proportional to the activity of Arginase II; type: functional; conditions: 33.3 µM; further: in the data most compounds retested in dose-response had high values
T2 sequence (whole entry): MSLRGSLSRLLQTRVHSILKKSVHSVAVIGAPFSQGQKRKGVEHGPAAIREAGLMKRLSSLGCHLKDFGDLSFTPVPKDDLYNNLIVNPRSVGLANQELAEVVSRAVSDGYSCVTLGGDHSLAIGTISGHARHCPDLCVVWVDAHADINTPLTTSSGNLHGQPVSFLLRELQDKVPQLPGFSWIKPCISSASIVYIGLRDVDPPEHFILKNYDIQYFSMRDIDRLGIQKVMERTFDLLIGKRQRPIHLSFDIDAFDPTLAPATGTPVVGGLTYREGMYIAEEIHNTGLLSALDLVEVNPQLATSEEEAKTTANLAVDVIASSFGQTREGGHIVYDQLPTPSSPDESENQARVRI

[7] = target: T3, Proteasome subunit beta (Trypanosoma cruzi) (UniProt O96673); experiment: Trypanosoma cruzi proteasome chymotrypsin-like activity (TcProtChymo) assay.; further: in the data most compounds retested in dose-response had high values; type: functional; conditions: 9.37 µM
T3 sequence (whole entry): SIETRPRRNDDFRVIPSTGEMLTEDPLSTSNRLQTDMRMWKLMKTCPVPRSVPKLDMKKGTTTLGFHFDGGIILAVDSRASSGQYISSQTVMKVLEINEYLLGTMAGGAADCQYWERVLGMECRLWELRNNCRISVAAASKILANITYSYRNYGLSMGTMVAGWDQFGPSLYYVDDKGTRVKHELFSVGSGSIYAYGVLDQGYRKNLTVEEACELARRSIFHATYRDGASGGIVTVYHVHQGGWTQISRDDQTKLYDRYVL

[8] = organism: Homo sapiens; experiment: To identify inhibition of the IFN signalling (Jak-Stat) pathway via expression of an eGFP reporter gene under the control of an IFN-stimulated response element (ISRE) containing MxA promoter.; type: functional; conditions: 30 µM
[9] = target: T4, Tyrosyl-tRNA synthetase, putative (Trypanosoma cruzi (strain CL Brener)) (UniProt Q4DSP6); experiment: Trypanosoma cruzi tyrosyl tRNA synthetase (TcYRS) _High Tyrosine SOP; type: functional; conditions: 30 µM; further: in the data most compounds retested in dose-response had high values
T4 sequence (whole entry): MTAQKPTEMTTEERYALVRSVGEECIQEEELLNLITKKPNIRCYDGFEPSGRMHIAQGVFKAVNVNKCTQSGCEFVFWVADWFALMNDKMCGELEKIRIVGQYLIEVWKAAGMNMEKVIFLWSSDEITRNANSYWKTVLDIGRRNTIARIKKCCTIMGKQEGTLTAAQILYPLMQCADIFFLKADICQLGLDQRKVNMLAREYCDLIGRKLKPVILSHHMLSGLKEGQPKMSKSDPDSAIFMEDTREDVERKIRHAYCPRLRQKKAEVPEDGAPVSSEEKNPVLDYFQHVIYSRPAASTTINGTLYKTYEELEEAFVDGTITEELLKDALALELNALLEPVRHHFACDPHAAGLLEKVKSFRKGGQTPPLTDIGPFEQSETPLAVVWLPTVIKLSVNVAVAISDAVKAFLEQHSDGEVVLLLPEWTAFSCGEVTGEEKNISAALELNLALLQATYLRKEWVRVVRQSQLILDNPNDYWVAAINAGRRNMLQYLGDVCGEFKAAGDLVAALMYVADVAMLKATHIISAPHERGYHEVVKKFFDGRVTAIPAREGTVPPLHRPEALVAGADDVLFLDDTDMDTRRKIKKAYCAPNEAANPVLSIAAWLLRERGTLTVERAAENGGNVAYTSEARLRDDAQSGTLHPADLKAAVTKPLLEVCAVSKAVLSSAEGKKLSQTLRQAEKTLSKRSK

[10] = target: T4, Tyrosyl-tRNA synthetase, putative (Trypanosoma cruzi (strain CL Brener)); experiment: Trypanosoma cruzi tyrosyl tRNA synthetase (TcYRS) SOP; type: functional; conditions: 30 µM
[11] = target: Chromo domain-containing protein 1 (Saccharomyces cerevisiae (strain ATCC 204508 / S288c) (Baker's yeast)) (UniProt P32657); experiment: ScCHD-1 Enzyme Inhibition Assay; type: functional; conditions: 30 µM; further: in the data most compounds retested in dose-response had high values
Sequence of Chromo domain-containing protein 1 (Saccharomyces cerevisiae (strain ATCC 204508 / S288c) (Baker's yeast)) (P32657 whole entry, the tested form may be a part): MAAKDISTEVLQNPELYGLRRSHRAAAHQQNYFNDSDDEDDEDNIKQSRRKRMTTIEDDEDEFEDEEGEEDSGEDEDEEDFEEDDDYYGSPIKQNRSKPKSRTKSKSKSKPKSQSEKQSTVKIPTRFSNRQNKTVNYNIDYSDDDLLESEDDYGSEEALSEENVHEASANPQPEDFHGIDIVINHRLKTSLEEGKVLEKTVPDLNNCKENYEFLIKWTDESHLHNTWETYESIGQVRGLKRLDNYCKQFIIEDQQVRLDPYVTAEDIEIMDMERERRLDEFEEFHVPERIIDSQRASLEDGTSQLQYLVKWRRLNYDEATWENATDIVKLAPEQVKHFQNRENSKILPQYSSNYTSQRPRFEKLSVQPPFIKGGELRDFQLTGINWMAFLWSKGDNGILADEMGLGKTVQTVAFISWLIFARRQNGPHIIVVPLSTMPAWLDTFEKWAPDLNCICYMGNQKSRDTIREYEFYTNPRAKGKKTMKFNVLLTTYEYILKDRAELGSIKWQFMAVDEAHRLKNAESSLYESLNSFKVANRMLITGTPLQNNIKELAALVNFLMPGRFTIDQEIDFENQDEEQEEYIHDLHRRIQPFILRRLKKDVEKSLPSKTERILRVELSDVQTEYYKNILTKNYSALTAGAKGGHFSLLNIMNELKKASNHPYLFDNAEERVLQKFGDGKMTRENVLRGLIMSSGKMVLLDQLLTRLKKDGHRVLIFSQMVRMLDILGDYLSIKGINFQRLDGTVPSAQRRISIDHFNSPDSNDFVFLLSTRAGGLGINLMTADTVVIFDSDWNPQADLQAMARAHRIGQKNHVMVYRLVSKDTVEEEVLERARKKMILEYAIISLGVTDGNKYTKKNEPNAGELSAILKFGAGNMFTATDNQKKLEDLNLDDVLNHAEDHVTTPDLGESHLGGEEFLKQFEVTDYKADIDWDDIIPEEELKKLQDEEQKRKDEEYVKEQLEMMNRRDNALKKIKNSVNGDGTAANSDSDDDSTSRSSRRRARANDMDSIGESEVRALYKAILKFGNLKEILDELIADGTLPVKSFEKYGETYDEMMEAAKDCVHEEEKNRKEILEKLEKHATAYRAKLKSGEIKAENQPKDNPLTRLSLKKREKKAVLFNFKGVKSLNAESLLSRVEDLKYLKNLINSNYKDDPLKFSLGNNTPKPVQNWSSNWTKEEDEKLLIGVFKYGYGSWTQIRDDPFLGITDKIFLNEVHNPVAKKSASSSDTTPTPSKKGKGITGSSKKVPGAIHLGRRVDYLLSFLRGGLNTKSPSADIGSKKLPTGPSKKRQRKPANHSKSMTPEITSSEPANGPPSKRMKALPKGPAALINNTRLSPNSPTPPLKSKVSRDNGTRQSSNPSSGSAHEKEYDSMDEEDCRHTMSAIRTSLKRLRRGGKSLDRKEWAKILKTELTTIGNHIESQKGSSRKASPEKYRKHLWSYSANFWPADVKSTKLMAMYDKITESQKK

| Structure (SMILES) | Percent Effect [1] [%] | Percent Effect [2] [%] | Percent Effect [3] [%] | Percent Effect [4] [%] | Percent Effect [5] [%] | Percent Effect [6] [%] | Percent Effect [7] [%] | Percent Effect [8] [%] | Percent Effect [9] [%] | Percent Effect [10] [%] | Percent Effect [11] [%] |
| --- | --- | --- | --- | --- | --- | --- | --- | --- | --- | --- | --- |
| CC(C)N(C)Cc1nnc2n1CCCN(C(=O)c1ccco1)C2 | -1.99 | 10.4 | 3.35 | 2.67 | 1.08 | 13.6 | 14.3 | 24.5 | 7.41 | 14.1 | -7.03 |
| CCN(CC)S(=O)(=O)N1CCCC(c2ccc(C(=O)O)cc2)C1 (stereo unspecified) | -1.63 | -2.7 | 0.184 | 8.84 | -4.44 | -4.76 | 0.69 | -0.683 | 2.65 | 0 | -0.737 |
| O=C(Nc1cccnc1)N1CCC(n2ccc(C(F)(F)F)n2)CC1 | -7.93 | 8.22 | -4.95 | 13 | 3.72 | -0.909 | 10.5 | 2.75 | 1.07 | 10 | -5.84 |
| Clc1ccc2cccnc2c1CN1CCCC(Cn2cncn2)C1 (stereo unspecified) | -4.92 | 0 | -3.69 | 7.75 | 0.279 | 1.66 | 12 | 18.1 | 7.92 | 13.4 | 3.69 |
| COCCN1CCN(C(=O)c2ccncc2F)Cc2cccnc21 | 2.77 | 6.67 | 4.36 | -2.01 | -10.6 | -1.58 | 20.3 | 0.197 | 3.17 | -5.13 | -10.5 |
| Cc1ccc(Cc2cnc(NC(=O)C3CNC(=O)N3)s2)cc1F (stereo unspecified) | -2.83 | 8.86 | 4.79 | 5.91 | 0.308 | 1.5 | 16.6 | -4.36 | -3.12 | 17.7 | -8.88 |
| Cc1cnn(CC2CN(Cc3nccn3C)CCO2)c1 (stereo unspecified) | -2.86 | 5.41 | -4.03 | 2.01 | -1.95 | 3.14 | 1.44 | 8.74 | 6.93 | 11 | -1.23 |
| Cc1cnn(CC(C)NCc2ccc(S(C)(=O)=O)cc2)c1 (stereo unspecified) | -2.77 | 13.9 | -0.525 | 2.13 | -1.74 | -3.23 | 12.3 | 0.644 | 8.33 | 25.3 | -28 |
| O=C(c1ccc(N2CCCC2)nn1)N1CCCC(n2cccn2)C1 (stereo unspecified) | -6.6 | 10.5 | -3 | -5.01 | -6.44 | 5.4 | 5.33 | -4.4 | 4.43 | 3.7 | 1.12 |
| CCC(C)NC(=O)NCCCn1nc2ccccn2c1=O (stereo unspecified) | -2.08 | 13.5 | -4.74 | -3.56 | 7.08 | -3.61 | 16.4 | -114 | 1.48 | 18.5 | -14.5 |
| O=C(Nc1cccc(CNCc2csc(Br)c2)c1)C1CC1 | -8.41 | 23.7 | -5.54 | -1.24 | 5.32 | 2.16 | 7.19 | 37.8 | 3.45 | 25.9 | -8.55 |
| CC(=O)Nc1nc(C(=O)Nc2ccc(N3CCCCC3)nc2)cs1 | -1.91 | -3.8 | 22.9 | 0.734 | -3.18 | -1.5 | 10.6 | 11.2 | 9.38 | 10.1 | -11.6 |
| COCCN1CC[C@H](O)[C@@H]1Cc1ccccc1 | -2.09 | 12 | -0.98 | 0.93 | 0.786 | 6.87 | 20 | 22.1 | 5.29 | 7.69 | -4.88 |
| CCc1nc(CC(=O)N2CCOCC2c2ncon2)cs1 (stereo unspecified) | -0.574 | -2.7 | -3.99 | -2.13 | -3.99 | 1.29 | 5.75 | -8.37 | 0 | -1.22 | 2.33 |
| O=C1CC[C@H]2[C@H](CCN2C(=O)C2CCCO2)N1CCN1CCCC1 (stereo partly specified) | 1.49 | 1.33 | 6.35 | -1.83 | 0.393 | -3.7 | 10.7 | -5.66 | 2.12 | 0 | -4.01 |
| O=C(C1CCOCC1)N1CCO[C@H]2[C@@H](OCc3ccncc3)CC[C@@H]21 | -7.25 | 16.2 | -5.41 | 21.1 | 4.1 | 1.67 | 6.17 | 32.4 | 2.97 | 13.4 | -6.34 |
